# Measurements: the supplement of paper PMC13380429
# A number with no mark means an inactive call.
# System: Vero E6 infected with SARS-CoV-2
# Test: inhibition of SARS-CoV-2 cytopathic effect; higher = more antiviral protection, active = above 15
# Conditions: 48 h
Structure (SMILES),inhibition of SARS-CoV-2 cytopathic effect (1 nM) [%],inhibition of SARS-CoV-2 cytopathic effect (8.33 nM) [%],inhibition of SARS-CoV-2 cytopathic effect (100 nM) [%],inhibition of SARS-CoV-2 cytopathic effect (833.33 nM) [%],inhibition of SARS-CoV-2 cytopathic effect (10000 nM)
CN(C)[C@@H]1CCc2[nH]c3ccc(NC(=O)c4ccc(F)cc4)cc3c2C1,-0.2,0.81,1.23,3.46,4.97%
O=c1[nH]c2ccccc2n1CCCN1CCC(n2c(=O)[nH]c3cc(Cl)ccc32)CC1 [domperidone],0.36,-0.12,1.41,2.23,-3.31%
Cc1c(Cn2c(C)nc3c(C(=O)O)cc(N4CCOCC4)cc32)cccc1C(F)(F)F,1.56,4.39,3.91,-2.09,-2.66%
C#CCN(C)Cc1ccccc1 [pargyline],0,0.65,-1.02,-1.01,2.9%
CC[N+](CC)(CC)CCOc1ccc(/C=C/c2ccccc2)cc1,-0.65,1.39,2.2,1.89,7.99%
O=C(CCCl)NCc1ccccc1 [beclamide],-5.2,-1.11,0.49,0.86,-1.73%
Cc1ncc(CSSCc2cnc(C)c(O)c2CO)c(CO)c1O [pyritinol],-0.56,1.16,2.92,1.42,0.94%
Cc1ccc(NC(=O)c2ccc(CN3CCN(C)CC3)cc2)cc1Nc1nccc(-c2cccnc2)n1 [imatinib],2.28,1.75,5.42,7.15,20.1% (active)
Clc1cccc2c1CN(C1=NCCN1)C2,1.97,3.31,3.22,2.65,-2.32%
CN[C@@H](C)[C@H](O)c1ccccc1 [ephedrine],-1.32,-0.23,1.57,3.01,-0.52%
COCc1c(-c2ccc(NC(=O)Nc3cc(C(F)(F)F)ccc3F)c(F)c2)c2c(N)ncnn2c1CN1CCOCC1,-1.56,-1.94,-2.74,-0.39,-0.16%
CCCCCCCCCCCCCCCC[N+](C)(C)C [cetrimonium],1.02,-0.39,0.2,-3.96,-18.4%
O=C(O)[C@H]1O[C@@H](Oc2cc3oc(-c4ccccc4)cc(=O)c3c(O)c2O)[C@H](O)[C@@H](O)[C@@H]1O [baicalin],2.44,-0.79,-1.89,-5.03,2.97%
CC(C)(C)c1ccc(C(=O)CCCN2CCC(OC(c3ccccc3)c3ccccc3)CC2)cc1 [ebastine],0.86,1.48,0.7,-2.23,-4.94%
COC(=O)CCC(=O)CN [methyl-aminolevulinate],2.97,2.46,1.49,3.55,5.12%
CCCCCCC[N+](CC)(CC)CCCCc1ccc(Cl)cc1 [clofilium],2.85,1.44,1.58,1.2,3.38%
CCOc1ccccc1-n1c(C(C)N2CCN(C(=O)COc3ccc(Cl)cc3)CC2)nc2ccccc2c1=O (stereo not given) [erastin],-2.42,-0.63,-0.86,-2.74,7.21%
C/C(=N\NC(=N)N)c1cc(NC(=O)CCCCCCCCC(=O)Nc2cc(/C(C)=N/NC(=N)N)cc(/C(C)=N/NC(=N)N)c2)cc(/C(C)=N/NC(=N)N)c1 [semapimod],1.18,2.42,5.39,7.62,7.5%

Structure (SMILES),inhibition of SARS-CoV-2 cytopathic effect (1 nM) [%],inhibition of SARS-CoV-2 cytopathic effect (8.33 nM) [%],inhibition of SARS-CoV-2 cytopathic effect (100 nM) [%],inhibition of SARS-CoV-2 cytopathic effect (833.33 nM) [%],inhibition of SARS-CoV-2 cytopathic effect (10000 nM)
O=C(O)Cc1cccc2c(=O)cc(-c3ccccc3)oc12 [mitoflaxone],1.27,0.65,1.42,1.5,0.08%
Cc1c(N2C(=O)[C@@H]3[C@H](O)CCN3C2=O)ccc(C#N)c1Cl,2.38,3.57,0.87,2.02,1.06%
CON [methoxyamine],0.67,-2.53,-0.44,-3.19,-0.96%
C[C@H](Nc1cc(-c2cnn(C)c2)cc(Nc2cnccn2)n1)c1ccc(F)cc1,1.93,1.68,2.86,-4.39,-8.8%
CCOCOC[C@H](C[C@H](C)C(=O)NO)NC(=O)c1ccc(Oc2ccccc2)cc1,4.15,13.5,5.33,-3.29,-6.18%
COc1ccncc1C(=O)NC(=O)Nc1ccc(-c2ccccc2)c(C(F)(F)F)c1 [S1P1-agonist-III],-0.34,-0.01,-0.43,-0.2,-2.64%
O[C@@H]1CO[C@H]2[C@@H]1OC[C@@H]2O [isosorbide],-0.13,1.81,1.18,3.22,3.05%
Nc1cc(-c2ccncc2)c[nH]c1=O [amrinone],3.03,3.76,-3.46,-6.26,1.36%
O=C(/C=C/c1ccccc1)NC(NC(=S)Nc1cccc2cccnc12)C(Cl)(Cl)Cl (stereo not given) [salubrinal],3.2,0.1,1.16,-0.28,1.23%
CC(C)c1nnc(-c2ccc(-c3ccccc3)nc2)n1-c1cccc2nonc12,-5.81,-4.31,-0.24,0.55,-1.7%
COc1ccc(COc2ccc(Cc3cnc(N)nc3N)cc2OC)cc1,-0.78,-1.56,-0.01,0.11,0.48%
CN1CCCC(CN2c3ccccc3Sc3ccccc32)C1 (stereo not given) [mepazine],-2.3,3.28,3.56,-2.75,5.75%
CC1=C(/C=C/C(C)=C/C=C/C(C)=C/C=C/C=C(C)/C=C/C=C(C)/C=C/C2=C(C)C(=O)[C@@H](O)CC2(C)C)C(C)(C)C[C@H](O)C1=O [astaxanthin],-9.22,-11,-9.1,-8.76,-11.5%
CCOC(=O)c1ncn2c1CN(C)C(=O)c1cc(N=[N+]=[N-])ccc1-2,3.15,7.03,2.59,-0.14,-2.15%
CN(C)CCN(C)CCc1ccc(Cl)c(Cl)c1,-3,-0.98,1.41,-3.83,-3.28%
O=c1[nH]c(CCl)nc2sc3c(c12)CCCC3,-1.17,-1.84,-1.12,0.17,12.3%
Cc1cc(C)c(NC(=O)N(Cc2ccc3c(c2)Cc2ccccc2-3)C2CCCCCC2)c(C)c1,0.2,0.24,1.89,3.17,-1.02%
CCOC(=O)c1ccc(OCCC2CCN(c3ccc(C)nn3)CC2)cc1 [pirodavir],2.32,1.72,0.34,1.49,-2.18%
